GPT2 inhibitor: blocks human glutamate pyruvate transaminase 2; Potency, µM (doses to about 57.7 µM), without a hit: at the highest dose activity change, negative = inhibition, actives largely listed as inhibitors; Recombinant GPT2, coupled pyruvate oxidase/HRP Amplex Red fluorescence; hit rate 0.25% among 100,000; Q8TD30; also: % is scaled to controls: 0 for no effect and ±100 for the full control effect; nearly all actives have a fitted effect of over 60% in size
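Fluorescence of coupled pyruvate oxidase/HRP/Amplex Red system (50uM Amplex, 30 min, dark) reports pyruvate formed by GPT2. Enzyme reaction: 10ng/uL GPT2, 2mM L-alanine, 250uM a-KG, 30 min room temperature, pH 7.5; 50uM AOA control.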
3T3 cytotox: NIH 3T3 cell cytotoxicity; NIH 3T3 viability, CellTiter-Glo ATP luminescence, 48-72 h; Potency, µM (doses to about 96.7 µM), for the others: at the top dose activity change, negative = cytotoxicity, hits mostly inhibitors; hit rate 4.3% among 94,000; also: % is scaled to controls: 0 for no effect and ±100 for the full control effect; nearly all actives have a fitted effect of over 55% in size
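First NIH 3T3 cells are plated at 400 cells/well; next compound is pinned in; then plates incubate 48 or 72 hr at 37 °C; finally CellTiter-Glo is added and luminescence read after 10 min.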
hNpr1 antagonist: human Npr1 receptor antagonism. HEK293 hNpr1 GloSensor cGMP, ANP-stimulated luminescence. Potency, µM (doses to about 46.3 µM), for the others: top-dose activity change, negative = inhibition, usual class: inhibitors. hit rate 1.6% among 76,000. AID 1347048; calls by dose curve; also: % is scaled to controls: 0 for no effect and ±100 for the full control effect; nearly all actives have a fitted effect of over 60% in size
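Compound pre-incubated 30 min at room temperature on GloSensor-loaded HEK293 cells stably carrying hNpr1 and the pGS-40F cGMP biosensor. Stimulation uses hNppA at 0.1 nM final; luminescence is taken at baseline and 20 min post-agonist.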
HEK cytotox: cytotoxic compounds in HEK 293 cells; hit rate 6.6% among 94,000; AID 1345083; HEK 293 viability, ATP luminescence (CellTiter-Glo), 48-72 h; Potency, µM (series often up to 115 µM), without a hit: top-dose activity change, negative = cytotoxicity, most hits filed as inhibitors; also: % is scaled to controls: 0 for no effect and ±100 for the full control effect; nearly all actives have a fitted effect of over 60% in size
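Cytotoxicity was scored by loss of ATP-coupled luminescence (CellTiter-Glo) in HEK 293 cells. Compound treatment ran 48 or 72 hr at 37 degree Celsius, 5% CO2, 95% humidity.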
FLuc inh-1: blocks purified firefly luciferase enzyme activity | P08659 | purified P. pyralis luciferase, luminescence, biochemical | Potency, µM (top dose mostly 115 µM), most hits filed as inhibitors | hit rate 2.5% among 76,000; also: % is scaled to controls: 0 for no effect and ±100 for the full control effect; nearly all actives have a fitted effect of over 65% in size
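Biochemical qHTS: compound (6-point titration) added to 10uM D-luciferin plus 10uM ATP in Tris acetate pH 7.5 buffer with Mg, Tween-20 and BSA, then purified enzyme at 10nM; light output imaged.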
FLuc SDR no ATP: stabilizes firefly luciferase without ATP. Purified FLuc-C-HiBiT, Nano-Glo HiBiT luminescence, no ATP. Potency, µM (doses to about 32.7 µM), for inactives: at the highest dose activation (signal gain), usual class: activators. hit rate 7.8% among 1,300. shares compounds with FLuc inh-1; also: nearly all actives have a fitted effect of over 55% in size
FLuc SDR ATP: firefly luciferase binding stabilization, ATP added. purified FLuc-C-HiBiT + ATP, HiBiT complementation luminescence. hit rate 8.7% among 1,300. shares compounds with FLuc inh-1. Potency, µM (highest dose often 32.7 µM), inactives show top-dose activation (gain of signal), usual class: activators;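 also: signal reports ligand binding via conformational change of the enzyme rather than luciferase catalysis; % of control where 0% means no effect; nearly all actives have a fitted effect of over 55% in size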
FLuc inh-2: inhibitors of firefly luciferase enzymatic activity. shares compounds with FLuc inh-1. purified FLuc-C-HiBiT enzyme, luciferin luminescence. Potency, µM (series often up to 32.7 µM), for the others: at the highest dose activity change, negative = inhibition, usual class: inhibitors. hit rate 42% among 1,300; also: % is scaled to controls: 0 for no effect and ±100 for the full control effect; nearly all actives have a fitted effect of over 70% in size
Starred values were filed as active, the others as inactive; i = inactive; ? = inconclusive; · = no result shown; [ ] = dose if it differs, or a comment. This is a sample that favours compounds with a hit; in the whole collection about 10% have one here. Unless noted, calls follow the shape of the dose curve; as a rule, active = well fitted curve in the direction sought with a large enough effect; inconclusive = small, poorly fitted or top-dose-only effect, or another doubt; inactive = no such curve, though single readings can be large; an effect the other way counts as inactive or inconclusive. Potency is read from the fitted curve at half-maximal effect.

SMILES | GPT2 inhibitor | 3T3 cytotox | hNpr1 antagonist | HEK cytotox | FLuc inh-1 | FLuc SDR no ATP | FLuc SDR ATP | FLuc inh-2
NC(=O)c1cccc(-c2cc3c(cn2)CN(Cc2ccncc2)CCN3)c1 | 5%[88.5 µM] | ? | -15%[70.6 µM] | -17%[172 µM] | ? | · | · | ·
CC(=O)N1Cc2ccccc2OC2(CCN(C(=O)c3ccc(Cl)cc3)CC2)C1 | -13% | -15% | · | -10% | · | · | · | ·
O=C(Nc1c(C(=O)Nc2ccc(F)cc2)oc2ccccc12)c1cc2ccccc2o1 | · | · | · | · | · | 22% | 14% | 7.9µM*
O=C1c2cnc(-c3ccsc3)nc2OCCN1c1ccccc1 | -9%[88.5 µM] | ? | -5%[70.6 µM] | ? | 7.1µM* | ? | ? | ?
Cc1ccc(C(=O)NCCn2cccc2-c2nc(-c3ccc4c(c3)OCO4)no2)cn1 | i | ? | -25% | 28µM* | 13µM* | 26% | 17% | ?
CCn1cc(-c2ccc(Cl)cc2)cc1C(=O)O | -3% | -21% | 1% | -9% | ? | 13% | 11% | -10%
O=C(Nc1ccc(Cl)cc1)N1CCC(Oc2ncccc2C(=O)N2CCOCC2)C1 (centres undefined) | i | i | 0% | -3% | i | · | · | ·
COCc1cc(CC2(NCCC(C)C)COC2)no1 | -6%[88.5 µM] | i | 1%[70.6 µM] | 1%[230 µM] | i | · | · | ·
Cc1cc(C)cc(NC(=O)C2CCN(C(=O)c3ncn4c3COC(c3ccccc3)C4)CC2)c1 (centres undefined) | 4% | i | -3% | 6% | 8.9µM* | 16% | ? | 3.1µM*
CCS(=O)(=O)N1CCC(Oc2cccc(C(=O)NCc3ccccn3)c2)CC1 | -7% | -28% | -4% | ? | i | · | · | ·
N#Cc1cccc(NC(=O)c2cccc(CN3CCN(CCO)CC3)c2)c1 | i | -7% | -18% | ? | i | · | · | ·
CC(C)(C)CN1CCNc2cc(Nc3cccnc3)ncc2C1 | i | ? | -1%[70.6 µM] | -39%[172 µM] | 1.6µM* | ? | ? | 6.4µM*
CCCNC(=O)N(C1CCOCC1)C1CCN(C(=O)c2ccoc2)CC1 | i | 3% | 3% | 20% | i | · | · | ·
Oc1ccc(OCc2ccccc2)cc1 | -15% | · | · | · | · | · | · | ·
O=C(NC1CCCCC1)c1nn(CC2CC2)c2c1CNCC2 | i | -13% | · | 1% | · | · | · | ·
COC1CCCN(c2cc(-c3ccsc3)nc3c(C)noc23)C1 (centres undefined) | ? | ? | -1%[70.6 µM] | ? | i | · | · | ·
COCCN1CCC2(C1)CN(C)c1ccc(C(=O)Nc3ccn(C)n3)cc12 (centres undefined) | · | · | · | · | · | ? | ? | 10µM*
Cc1nnc(NC2CC(c3cc(=O)[nH]c(C4CC4)n3)C2)c2ccccc12 (centres undefined) | 3% | ? | 4% | i | i | · | · | ·
O=C(NCCn1cccc1-c1nc(-c2ccc3c(c2)OCO3)no1)c1ccc(Cl)cc1 | i | -26% | -22% | ? | 14µM* | 13% | 12% | ?
CCCc1noc(-c2nc(-c3ccccc3F)no2)n1 | i | -12% | ? | -19% | 5.6µM* | 14% | 20% | ?

Assay outcomes deposited in PubChem BioAssay by National Center for Advancing Translational Sciences (NCATS).
